# An excerpt weighted towards active compounds, which were near 21% of everything screened.
# FBPA Giardia inh = blocks Giardia fructose-bisphosphate aldolase activity. actives 0.71% (n = 290,000). A8B2U2. Potency, µM (titrated, usually from 59.6 µM), most hits filed as inhibitors. purified Giardia FBPA; further: nearly all actives have a fitted effect of over 55% in size
# Target sequence (A8B2U2 whole entry, looked up): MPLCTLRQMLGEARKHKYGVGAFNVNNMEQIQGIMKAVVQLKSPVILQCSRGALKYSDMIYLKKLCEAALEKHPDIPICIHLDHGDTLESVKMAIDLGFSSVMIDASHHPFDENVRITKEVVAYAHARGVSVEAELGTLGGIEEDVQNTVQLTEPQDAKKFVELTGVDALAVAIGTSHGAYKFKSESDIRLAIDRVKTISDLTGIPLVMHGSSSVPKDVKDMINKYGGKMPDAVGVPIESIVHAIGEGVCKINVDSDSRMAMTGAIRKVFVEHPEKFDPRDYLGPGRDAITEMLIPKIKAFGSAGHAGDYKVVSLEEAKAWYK
#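 Giardia FBPA (40 nM reagent) was preincubated 10 min at RT with compound (up to 57.5 uM final), then substrate plus GAPDH/TPI/NAD/arsenate coupling system with diaphorase/resazurin was added; resorufin fluorescence (525/598 nm) was read after 20 min.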
# Shiga inhibitor = inhibitors of Shiga toxin in Vero cells; AID 2315; actives 9.2% (n = 290,000); inhibition, % at 38.7 µM; Vero cells, Shiga toxin protein synthesis inhibition reporter; in the data active means inhibition mostly above about 28%, no sharp cut-off; inactive means mostly below about 43%
# Cycloheximide cs = affects cycloheximide protein synthesis inhibition readout, counter-screen; max response, %; cell reporter, cycloheximide protein synthesis inhibition counterscreen; actives 12% (n = 300,000); in the data active means max response mostly above about 13%, no sharp cut-off; inactive means mostly below about 14%; further: read at 38.3 µM for the half of the compounds with a filed dose
# Pf growth 96h = inhibits malaria parasite growth, 96 h; P. falciparum luciferase reporter growth, 96 h; Potency, µM (titrated, usually from 28.7 µM), actives largely listed as inhibitors; actives 6.9% (n = 320,000)
#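 Plates of compound plus infected erythrocytes (2% hematocrit, 0.05% parasitemia final) incubate 96 hours, 37 C, 5% CO2. Detection reagent added; reduced luminescence from the parasites' luciferase reporter flags inhibition.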
# Pf growth 48h = inhibits P. falciparum growth in the first generation, 48 h; P. falciparum luciferase growth in erythrocytes, 48 h; actives 5.9% (n = 310,000); AID 504832; Potency, µM (highest dose often 28.7 µM), hits mostly inhibitors
#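 In quantitative HTS format, infected erythrocytes bearing luciferase-reporter parasites were treated for a single generation at 37 C. Luminescence after adding detection reagent served as the growth measure.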
# NS1 function inh = inhibitors of influenza NS1 protein function | Potency, µM (highest dose often 46.1 µM) | actives 0.4% (n = 270,000) | AID 2326; calls by dose curve; further: actives are rising curves; nearly all actives have a fitted effect of over 50% in size
#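 Growth recovery, yeast-based: influenza A NS1 expressed in S. cerevisiae causes slow growth, and suppressors are detected by OD600. The parent strain without NS1 is used as positive control.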
# Numbers stand for hits; i = inactive; ? = inconclusive; nt = not tested or not shown; + = active, no number; [ ] = another dose, or the depositor's remark. Unless noted, the call rests on the fitted dose curve; in most records, active means well fitted curve in the direction sought with a large enough effect; inconclusive means small, poorly fitted or top-dose-only effect, or another doubt; inactive means no such curve, though single readings can be large; an effect the other way counts as inactive or inconclusive.
SMILES,FBPA Giardia inh,Shiga inhibitor,Cycloheximide cs,Pf growth 96h,Pf growth 48h,NS1 function inh
S=C1NCN(C2CCCCC2)CN1CCc1ccccc1,i,i,i,1.85µM,4.65µM,i
O=C1CCN(S(=O)(=O)c2ccc(Br)cc2)CCN1,i,i,i,?,i,nt
CS(=O)(=O)CCC(C(=O)OCc1ccc(Br)cc1)N1C(=O)c2ccccc2C1=O (centres undefined),i,i,i,i,i,i
COc1ccc(C2/C=C\CN(C(=O)C3CCCC3)C(C)C(=O)N2Cc2ccc(F)cc2)cc1 (centres undefined),i,i,i,nt,nt,nt
COc1ccc(-c2cc(C(=O)Nc3ccc(Cl)cc3Cl)c3ccccc3n2)cc1OC,i,i,i,i,?,i
CCOC(=O)c1ccc(NC(=S)N(CCN2CCCCCC2)Cc2cccs2)cc1,i,i,i,i,?,i
Cc1ccc2nc(SCC(=O)NCCCN3CCCC3=O)[nH]c2c1,nt,nt,nt,i,i,nt
O=C(c1ccc(Cl)cc1)c1cnc(Nc2ccccc2Cl)s1,i,120,50,i,i,i
CCN(CC(=O)NCc1ccc(Cl)cc1)C(=O)C(C)Sc1ccccc1 (centres undefined),i,i,i,i,i,i
CCS(=O)(=O)NCCc1csc(C)n1,i,i,i,?,i,i
Cn1ncc([N+](=O)[O-])c1C(=O)Nc1ccc(Cl)cc1,i,i,i,i,i,i
CC(=O)Oc1cccc2c1C(=O)c1c(OC(C)=O)cc(C(=O)O)cc1C2=O,?,i,i,i,i,i
O=C(Nc1ccc(N2CCCC2)cc1)c1cccc(-c2cc3ccccc3oc2=O)c1,i,i,i,0.41µM,i,?
CC1CCN(C(=O)c2cc3ccccc3o2)CC1,i,76,56,?,i,i
CCC(Oc1ccccc1)C(=O)Nc1cc(C)on1 (centres undefined),i,37.7,15.2,?,i,i
Cc1ccc(-n2c(C)csc2=N)cc1,i,55,56,i,nt,i
COc1cc(/C=N/Nc2nc(Nc3ccc(C)cc3)nc(-n3nc(C)cc3C)n2)cc(OC)c1OC,i,108.7,i,1.85µM,nt,i
CC1CC1C(=O)N1CCN(S(=O)(=O)c2cccc(F)c2)CC1 (centres undefined),nt,nt,nt,i,?,nt
Cn1c(C(=O)NCc2ccc3c(c2)OCO3)cc2sccc21,i,i,i,nt,nt,i
Cc1ccc(C(=O)Nc2cccc(C(=O)O)c2)cc1S(=O)(=O)N1CCOCC1,i,i,24,nt,i,i
CCCc1nc2oc3ccccc3c(=O)c2c(=O)n1CCCOC,i,i,i,?,?,i
Cc1c(C(=O)N/N=C/c2ccc(-c3ccccc3[N+](=O)[O-])o2)sc(N)c1C#N,?,i,18,?,i,i
CC1CCCN(C(=O)CSCC(=O)Nc2nc(-c3cccs3)cs2)C1 (centres undefined),i,i,i,?,nt,i
COc1ccc(N2CCN(C(C)C(=O)N3CCCC3)CC2)cc1 (centres undefined),?,i,i,i,i,i
COc1cccc(CN(C(=O)COc2ccc(Cl)cc2)C2CCS(=O)(=O)C2)c1 (centres undefined),i,i,i,i,?,i
SMILES,FBPA Giardia inh,Shiga inhibitor,Cycloheximide cs,Pf growth 96h,Pf growth 48h,NS1 function inh
CCNc1ncc2nc(-c3ccccc3)c(=O)n(Cc3cccc(OC)c3)c2n1,i,nt,nt,nt,nt,nt
Cc1cc(NC(=O)c2ccc3c(c2)OCO3)no1,i,106.1,28.8,i,i,i
Cc1cc2ncn(/N=C/c3ccc4c(c3)OCO4)c2cc1C,i,76,18,i,?,i
COc1ccc(N(C)C(=O)CN(C)S(=O)(=O)c2ccc3c(c2)c(=O)n(C)c(=O)n3C)c(OC)c1,i,i,i,?,i,i
CS(=O)(=O)Oc1ccc2c(c1)O/C(=C\c1cccnc1)C2=O,i,20,i,i,i,i
CN(C)S(=O)(=O)N1CCC(Oc2ccc(C(=O)NC3Cc4ccccc4C3)cc2)CC1,i,106,22,?,?,?
Cc1nc2ccc(NC(=O)N3CCSCC3)cc2s1,i,i,18.0,?,?,i
CCCCn1c(N)c(N(CCC(C)C)C(=O)COC(=O)c2ccc3ccccc3c2)c(=O)[nH]c1=O,nt,nt,nt,i,i,nt
Cc1cccc(N(C)C(=O)c2cc3cc4ccc(C)cc4nc3o2)c1,i,+,39,i,i,i
O=C(NC12CC3CC(CC(C3)C1)C2)c1cncc(Br)c1,i,i,i,?,i,i
CN1CCN(C(=O)CCN2C(=O)/C(=C\c3ccc(Cl)cc3)SC2=S)CC1,nt,i,i,8.28µM,i,i
CC(C)n1cnc2c(oc3ccccc32)c1=O,i,67,32,i,i,i
Oc1ccc(NCc2ccccc2OCc2ccccc2F)cc1,12.6µM,i,i,?,10.4µM,i
COc1ccccc1NS(=O)(=O)c1cccc(C(=O)N2CCN(C/C=C/c3ccccc3)CC2)c1,i,i,i,8.28µM,5.86µM,i
Cc1ccc(Nc2nc3ccccc3c(=O)s2)cc1C,i,i,i,i,i,?
Cc1[nH]nc(NCCO)c1[N+](=O)[O-],i,i,i,i,i,nt
COc1cccc(CN2CC(C(=O)NCCN3CCOCC3)CCC2=O)c1 (centres undefined),nt,i,i,14.7µM,i,i
CCN(CC)S(=O)(=O)c1ccc(N2CCOCC2)c(NC(=O)COc2ccc(C#N)cc2)c1,i,i,i,i,?,i
Cc1ccc(S(=O)(=O)N(C)c2ccc(C(=O)O)cc2)cc1,i,i,i,i,i,i
Oc1ccc(C=Nc2ccc3ncccc3c2)c(O)c1,?,106,56,i[5.75 µM],?,?
COc1ccc(OC2C=CC(c3ccccc3)OC2CO)c(C(C)=O)c1 (centres undefined),i[12.9 µM],nt,nt,nt,nt,nt
O=C(CCl)Nc1cccc(Oc2cnccn2)c1,i,i,i,3.7µM,nt,i
COc1cccc(NC(=O)[C@H](CC(C)C)NC(=O)N2CCn3c2nc2ccccc23)c1,i,i,i,5.86µM,?,i
CCCCOc1nc2ccccc2nc1C(C#N)C(=O)NC1CCCCC1 (centres undefined),i,i,i,1.5µM,i,i
CN(CCc1ccccc1)C1CCCN(S(=O)(=O)CC(F)(F)F)C1 (centres undefined),i,i,i,10µM,i,i
SMILES,FBPA Giardia inh,Shiga inhibitor,Cycloheximide cs,Pf growth 96h,Pf growth 48h,NS1 function inh
COc1ccc(NC(=O)c2c(C)nn(-c3ccccc3)c2Cl)cc1,i,nt,16,i,?,i
COc1ccc(-c2c[n+]3c(n2-c2ccc(C)cc2)CCCCC3)cc1,i,i,i,0.294µM,0.928µM,i
CC(C)CO/N=C1/C[C@@H](O)[C@@H](O)[C@@H]2[C@@H]3C(=O)N(Cc4ccc5c(c4)OCO5)C(=O)[C@H]3CC[C@@H]12,i[12.9 µM],nt,nt,nt,nt,nt
CCOc1ccccc1OCc1nn2c(COc3ccccc3)nnc2s1,i,i,i,?,i,i
C=CCNc1ncnc2c1[nH]c1ccc(Cl)cc12,i,81.5,36.8,nt,?,i
CCC(=O)Nc1cccc(NC(=O)c2ccc3c(c2)OCCO3)c1,i,56,50,nt,i,i

# High-throughput results from PubChem.
